Test results from PubChem BioAssay (EPA / NIEHS).
Activity calls are given as the source filed them. How the source made its calls: active means hit-call score of the fitted dose curve at least 0.9, where 1 is the maximum; inactive means score below 0.9.

What was measured:
[1] = read-out: Urokinase-type plasminogen activator receptor (uPAR), PLAUR (gene 5329); assay: BSK_CASM3C_uPAR: BioMAP Diversity Plus: CASM3C Assay for Urokinase-type plasminogen activator receptor (uPAR) Biomarker Activity (AID 2283054); details: primary human coronary artery smooth muscle cells; actives raise or lower the signal;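 further: cell-surface uPAR protein level quantified by ELISA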
[2] = read-out: Vascular cell adhesion molecule 1 (VCAM1), VCAM1 (gene 7412); assay: BSK_CASM3C_VCAM1: BioMAP Diversity Plus: CASM3C Assay for Vascular cell adhesion molecule 1 (VCAM1) Biomarker Activity (AID 2283055); details: primary human coronary artery smooth muscle cells; actives raise or lower the signal;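 further: VCAM-1 protein level quantified by ELISA on the cells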
[3] = read-out: Collagen III, COL3A1 (gene 1281); assay: BSK_hDFCGF_CollagenIII: BioMAP Diversity Plus: hDFCGF Assay for Collagen III Biomarker Activity (AID 2283056); details: primary human foreskin fibroblasts; actives raise or lower the signal
Method in brief: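 ELISA readout of Collagen III in human dermal (foreskin) fibroblasts, taken 24 h post-treatment. Gain or loss relative to DMSO vehicle fitted in both directions.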

[4] = read-out: Epidermal growth factor receptor (EGFR), EGFR (gene 1956); assay: BSK_hDFCGF_EGFR: BioMAP Diversity Plus: hDFCGF Assay for Epidermal growth factor receptor (EGFR) Biomarker Activity (AID 2283057); details: primary human foreskin fibroblasts; actives raise or lower the signal
Method in brief: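 Measured by ELISA: EGFR levels on primary human foreskin fibroblasts 24 h after chemical treatment, analysed relative to DMSO with bidirectional fitting.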

[5] = read-out: Interleukin-8 (IL8), CXCL8 (gene 3576); assay: BSK_hDFCGF_IL8: BioMAP Diversity Plus: hDFCGF Assay for Interleukin-8 (IL8) Biomarker Activity (AID 2283058); details: primary human foreskin fibroblasts; actives raise or lower the signal
Method in brief: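 IL-8 levels read by ELISA at 24 hours after dosing human skin fibroblast cultures. Parallel SRB staining assessed overt cytotoxicity, and gain or loss of signal was fitted against DMSO control.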

[6] = BSK_hDFCGF_Proliferation: Cell Proliferation Assessment in the BioMAP Diversity Plus: hDFCGF Assay (AID 2283059); details: primary human foreskin fibroblasts;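 further: curves fitted for both rise and fall of signal versus DMSO baseline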
Method in brief: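 Sub-confluent human foreskin fibroblast cultures receive test chemical […]. Relative cell number is quantified by sulforhodamine B staining (0.1%, after 10% TCA fixation) at 560 nm, with bidirectional fitting referenced to DMSO.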

[7] = read-out: Macrophage colony-stimulating factor (MCSF), CSF1 (gene 1435); assay: BSK_hDFCGF_MCSF: BioMAP Diversity Plus: hDFCGF Assay for Macrophage colony-stimulating factor (MCSF) Biomarker Activity (AID 2283060); details: primary human foreskin fibroblasts; actives raise or lower the signal
Method in brief: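 M-CSF levels read by ELISA at 24 h post-dosing in human skin fibroblasts. Parallel cultures stained with SRB assessed cytotoxicity at the same time point; response fitted in both directions against the DMSO baseline.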

[8] = BSK_hDFCGF_SRB: Viability Assessment in the BioMAP Diversity Plus: hDFCGF Assay (AID 2283061); details: primary human foreskin fibroblasts;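 further: cells exposed to compound for 24 h before the read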
Method in brief: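 Viability was read as total protein: after 10% TCA fixation, wells were stained with 0.1% sulforhodamine B and read at 560 nm. Primary human foreskin fibroblasts were dosed for 24 h, with bidirectional fitting versus DMSO.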

[9] = read-out: TIMP metallopeptidase inhibitor 1 (TIMP1), TIMP1 (gene 7076); assay: BSK_hDFCGF_TIMP1: BioMAP Diversity Plus: hDFCGF Assay for TIMP metallopeptidase inhibitor 1 (TIMP1) Biomarker Activity (AID 2283062); details: primary human foreskin fibroblasts; actives raise or lower the signal
Method in brief: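 TIMP-1 measured by ELISA 24 h after chemical dosing of primary human skin fibroblasts, with gain or loss fitted relative to DMSO. Parallel SRB staining (560 nm) monitored overt cytotoxicity.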

[10] = read-out: Monokine induced gamma interferon (MIG), CXCL9 (gene 4283); assay: BSK_hDFCGF_MIG: BioMAP Diversity Plus: hDFCGF Assay for Monokine induced gamma interferon (MIG) Biomarker Activity (AID 2283063); details: primary human foreskin fibroblasts; actives raise or lower the signal
Method in brief: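 Human primary foreskin fibroblasts in the hDFCGF system, exposed to test chemical for 24 h; MIG measured by ELISA. Bidirectional curve fitting against DMSO negative control as activity baseline.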

Structure (SMILES) | outcome [1] | outcome [2] | outcome [3] | outcome [4] | outcome [5] | outcome [6] | outcome [7] | outcome [8] | outcome [9] | outcome [10] | AC50 [1] | AC50 [6] | AC50 [3] | AC50 [7] | AC50 [4] | AC50 [8] | AC50 [10] | AC50 [2] | AC50 [5] | AC50 [9]
Nc1cc2c3c(c1)C(c1ccccc1)=N[C@@H](NC(=O)c1cccnc1)C(=O)N3CC2 | inactive | inactive | inactive | inactive | inactive | inactive | inactive | inactive | inactive | inactive | – | – | – | – | – | – | – | – | – | –
ClC(Cl)c1ccccc1 | inactive | inactive | inactive | inactive | inactive | inactive | inactive | inactive | inactive | inactive | – | – | – | – | – | – | – | – | – | –
O=S1(=O)OCC2C(CO1)C1(Cl)C(Cl)=C(Cl)C2(Cl)C1(Cl)Cl (stereo not given) | – | inactive | inactive | inactive | inactive | inactive | inactive | inactive | inactive | inactive | 30.1 µM (active) | – | – | – | – | – | – | – | – | –
Nc1ccc2ccccc2c1 | inactive | inactive | inactive | inactive | inactive | inactive | inactive | inactive | inactive | inactive | – | – | – | – | – | – | – | – | – | –
CCOP(=S)(OCC)SCS(=O)(=O)CC | inactive | inactive | inactive | inactive | inactive | inactive | inactive | inactive | inactive | inactive | – | – | – | – | – | – | – | – | – | –
c1ccc(OP(Oc2ccccc2)Oc2ccccc2)cc1 | inactive | inactive | inactive | inactive | inactive | inactive | inactive | inactive | inactive | inactive | – | – | – | – | – | – | – | – | – | –
Nc1ccc(Cl)cc1 | inactive | inactive | inactive | inactive | inactive | – | inactive | inactive | inactive | inactive | – | 7.71 µM (active) | – | – | – | – | – | – | – | –
O=S(=O)(F)C(F)(F)C(F)(F)C(F)(F)C(F)(F)C(F)(F)C(F)(F)C(F)(F)C(F)(F)F | inactive | inactive | inactive | inactive | inactive | inactive | inactive | inactive | inactive | inactive | – | – | – | – | – | – | – | – | – | –
Cc1ccc2c(c1N)C(=O)c1ccccc1C2=O | – | inactive | – | inactive | inactive | inactive | inactive | inactive | inactive | inactive | 20 µM (active) | – | 20 µM (active) | – | – | – | – | – | – | –
CCOP(=S)(NC(C)C)Oc1ccccc1C(=O)OC(C)C (stereo not given) | inactive | inactive | inactive | inactive | inactive | inactive | inactive | inactive | inactive | inactive | – | – | – | – | – | – | – | – | – | –
CCOP(=S)(OCC)SCSCC | inactive | inactive | inactive | inactive | inactive | inactive | inactive | inactive | inactive | inactive | – | – | – | – | – | – | – | – | – | –
Cc1c([N+](=O)[O-])cc2c(c1[N+](=O)[O-])C(C)(C)CC2(C)C | – | inactive | – | inactive | inactive | – | – | inactive | inactive | inactive | 0.384 µM (active) | 20 µM (active) | 3.32 µM (active) | 3.02 µM (active) | – | – | – | – | – | –
FC(F)(F)C(F)(C(F)(F)F)C(F)(F)C(F)(F)CC1CO1 (stereo not given) | inactive | inactive | inactive | inactive | inactive | inactive | inactive | inactive | inactive | inactive | – | – | – | – | – | – | – | – | – | –
COP(=O)(CCC(=O)NCO)OC | inactive | inactive | inactive | inactive | inactive | inactive | inactive | inactive | inactive | inactive | – | – | – | – | – | – | – | – | – | –
CCCN(CCC)c1c([N+](=O)[O-])cc(C(C)C)cc1[N+](=O)[O-] | inactive | inactive | – | – | inactive | – | – | – | inactive | – | – | 13.3 µM (active) | 9.07 µM (active) | 6.75 µM (active) | 20 µM (active) | 13.9 µM (active) | 9.44 µM (active) | – | – | –
CCOS(=O)(=O)OCC | inactive | inactive | inactive | inactive | inactive | inactive | inactive | inactive | inactive | inactive | – | – | – | – | – | – | – | – | – | –
Cc1ccc([N+](=O)[O-])cc1C | inactive | inactive | inactive | inactive | inactive | inactive | inactive | inactive | inactive | inactive | – | – | – | – | – | – | – | – | – | –
[N-]=[N+]=[N-] | inactive | inactive | inactive | inactive | inactive | inactive | inactive | inactive | inactive | inactive | – | – | – | – | – | – | – | – | – | –
CSC(C)(C)C=NO | inactive | inactive | inactive | inactive | inactive | inactive | inactive | inactive | inactive | inactive | – | – | – | – | – | – | – | – | – | –
CCCCCCCc1ccc(O)cc1 | – | – | – | inactive | – | – | – | – | – | – | 38 µM (active) | 13.5 µM (active) | 15.5 µM (active) | 20 µM (active) | – | 30 µM (active) | 28.5 µM (active) | 28.5 µM (active) | 35.1 µM (active) | 32.5 µM (active)
